One assay has as its target Albumin (Bos taurus) (UniProt P02769). Put plainly: bovine serum albumin binders on microarray, profiling panel, artefact control for SMM control protein annotation, biochemical, small-molecule microarray, Alexa647 label, 635/667 nm fluorescence (AID 1118).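 Further: score merges 667 nm emission intensity and signal-to-noise per printed compound spot.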 The conditions noted are these: BSA-A647 binding, fluorescence 635 nm, higher = more signal.
Assay [1] in a line: small-molecule microarray binders of probe aXIP, primary screen, biochemical, NeuroSMM set, 635/667 nm fluorescence (AID 1119).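 Further: probe is the protein aXip251-270 applied at 1 µg/mL to compound-printed slides; binding of probe to printed compounds measured as 667 nm fluorescence plus signal to noise.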 The conditions noted are these: higher = more signal, called active from +8 up or from −8 down.
A short description of assay [2]: small-molecule binders of probe aNOTCH3, primary screen, biochemical, small-molecule microarray, 635/667 nm fluorescence (AID 1120).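 Further: probe is a biotin-tagged antibody raised against NOTCH3 rather than NOTCH3 protein; score merges spot fluorescence near 667 nm with spot signal to noise.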 The conditions noted are these: higher = more signal.
The nature of assay [3]: small-molecule binders of probe aNOTCH2, primary screen, biochemical, small-molecule microarray, 635/667 nm fluorescence (AID 1121).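 Further: score merges feature fluorescence read at 667 nm with its signal to noise.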 The conditions noted are these: higher = more signal.
The target in assay [4] is Carbonic anhydrase 2 (Homo sapiens) (UniProt P00918). Kind of assay: CAII small-molecule binders, profiling panel, biochemical, small-molecule microarray, Alexa647-labelled CAII (AID 1122). The conditions noted are these: CAII-A647 binding fluorescence, higher = more signal.
A short description of assay [5]: COS7 lysate on small-molecule microarray, probe aHis, 635 nm (AID 1123).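 Further: z-score combines 667nm fluorescence intensity with signal-to-noise per printed compound spot.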 The following applies: COS7 cell lysate, fluorescence, higher = more signal.
The nature of assay [6]: compound binding in COS7 lysate, probe aLAP1, primary screen, cell lysate, small-molecule microarray (AID 1124).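 Further: lysate comes from COS7 cells expressing LAP1 and is applied at 0.3 µg/mL; score merges spot fluorescence near 667 nm with signal-to-noise over triplicate slides.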 The conditions noted are these: probe aLAP1, fluorescence, higher = more signal.
Another assay relates to Sam68 (KHDRBS1). Kind of assay: Sam68 small-molecule binders, primary screen, biochemical, small-molecule microarray, 635 nm fluorescence (AID 1125).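 Further: score merges 667 nm channel intensity with signal to noise over triplicate slides.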 The conditions noted are these: small-molecule microarray binding, higher = more signal.
Assay [7] concerns Chordin-like protein 2 (CHRDL2). Put plainly: CHRDL2 small-molecule binders, primary screen, biochemical, small-molecule microarray, 635 nm fluorescence (AID 1126).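 Further: printed compound slides probed with Chrdl2 protein at 4 µg/mL for 1 h at 4 C; score merges 667 nm emission intensity with signal to noise over three replicate slides.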 The following applies: small-molecule microarray binding, fluorescence 635 nm; higher = more signal.
Assay [8] concerns the target Concanavalin-A (Canavalia ensiformis) (UniProt P02866). Kind of assay: ConA small-molecule binders, primary screen, artefact control for SMM control protein annotation, biochemical, small-molecule microarray, Alexa647 label, 635 nm (AID 1127).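 Further: z combines 667 nm emission intensity with signal-to-noise across three replicate slides.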 The following applies: ConA-A647 binding fluorescence, higher = more signal.

The source made the active and inactive calls.

Concanavalin-A (Canavalia ensiformis), sequence (P02866 whole entry, looked up): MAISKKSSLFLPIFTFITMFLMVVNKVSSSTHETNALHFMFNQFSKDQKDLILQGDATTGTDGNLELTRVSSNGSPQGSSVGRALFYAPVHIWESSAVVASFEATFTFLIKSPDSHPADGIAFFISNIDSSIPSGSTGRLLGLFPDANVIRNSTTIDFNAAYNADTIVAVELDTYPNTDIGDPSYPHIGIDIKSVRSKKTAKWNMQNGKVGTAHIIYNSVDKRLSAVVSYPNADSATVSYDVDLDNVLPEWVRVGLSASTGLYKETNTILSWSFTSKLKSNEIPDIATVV
Albumin (Bos taurus), sequence (P02769 whole entry, looked up): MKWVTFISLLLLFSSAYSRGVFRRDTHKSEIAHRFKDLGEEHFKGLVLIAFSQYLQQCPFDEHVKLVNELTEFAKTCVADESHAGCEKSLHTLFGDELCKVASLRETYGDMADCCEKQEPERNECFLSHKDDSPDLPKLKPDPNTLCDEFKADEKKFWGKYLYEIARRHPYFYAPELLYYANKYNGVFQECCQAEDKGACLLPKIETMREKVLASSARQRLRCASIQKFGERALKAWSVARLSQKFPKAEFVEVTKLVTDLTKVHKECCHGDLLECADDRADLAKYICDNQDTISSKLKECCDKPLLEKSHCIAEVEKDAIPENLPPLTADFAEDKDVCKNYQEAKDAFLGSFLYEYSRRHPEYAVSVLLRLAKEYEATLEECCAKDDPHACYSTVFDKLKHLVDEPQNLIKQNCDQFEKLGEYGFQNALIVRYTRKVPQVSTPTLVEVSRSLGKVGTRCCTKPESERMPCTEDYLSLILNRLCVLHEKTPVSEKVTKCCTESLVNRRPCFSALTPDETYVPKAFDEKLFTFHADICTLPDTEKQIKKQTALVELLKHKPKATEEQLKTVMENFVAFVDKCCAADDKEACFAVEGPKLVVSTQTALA

For `CCOC(=O)[C@H](CC(C)C)NC(=O)CCC1CC(OC(=O)NCc2ccc3c(c2)OCO3)CC2(CCCC(COC(=O)NCCCN3CCCC3=O)O2)O1` (stereo not given in full), the composite z-score with Albumin (Bos taurus) is -0.0359; in assay [2], 0.0196; in assay [3], -0.108; in assay [4] it was 0.0039; in [5] it was 0.659; in assay [6], 0.178. Moreover, the figures for the composite z-score (in the assay on Sam68 (KHDRBS1); in assay [7]; in assay [8]) were 1.33, 0.325 and 1.08, respectively. The composite Z-score in [1] was -0.0273 (inactive).
For `COC(=O)NCC=Cc1nc(CCCO)co1`, the composite z-score is 0.782 with Albumin (Bos taurus); -0.0362 in [2]; -0.153 in assay [3]; -0.0958 in [4]; 0.549 in assay [5]; 0.215 in assay [6]. The composite z-score with Sam68 (KHDRBS1) worked out at 0.559; in assay [7] it was 0.809; in [8] it was 0.161. Besides, in assay [1], the composite Z-score is 0.678 (inactive).
Regarding `O=C1C=C[C@@H](O)[C@@H]2[C@@H]3C(=O)N(C[C@@H]4CCCO4)C(=O)[C@@H]3CC[C@@H]12`, the composite z-score in the assay with Albumin (Bos taurus) was 0.0654; in [2], -0.125; in assay [3], -0.112; in [4] it was -0.121; in [5], -0.17; in assay [6], 0.421. Besides, the figures for the composite z-score (with Sam68 (KHDRBS1); in assay [7]; in [8]) were 0.258, 0.458 and 0.332, respectively. In addition, the composite Z-score in assay [1] was 0.681 (inactive).
Regarding `CCOC(=O)[C@H](CC(C)C)NC(=O)CCC1CC(OC(=O)NCCc2ccc(F)cc2)CC2(CCCC(COC(=O)NCCOc3ccccc3)O2)O1` (stereo not given in full), the composite z-score is 0.671 with Albumin (Bos taurus); 0.0496 in assay [2]; -0.0971 in assay [3]; 0.193 in assay [4]; 1.31 in [5]; -0.0164 in assay [6]. The figures for the composite z-score (with Sam68 (KHDRBS1); in [7]; in [8]) were 1.23, 0.324 and 0.931, respectively. The composite Z-score in [1] was 0.0308 (inactive).
In the case of `CCOC(=O)[C@H](CC(C)C)NC(=O)CCC1CC(OC(=O)NCCc2ccc(F)cc2)CC2(CCCC(COC(=O)NCC(c3ccccc3)c3ccccc3)O2)O1` (stereo not given in full), the composite z-score with Albumin (Bos taurus) is 0.436; in [2] it was 0.0372; in assay [3], -0.108; in assay [4] it was 0.349; in assay [5] it was -0.0758; in assay [6], 0.0521. Moreover, the composite z-score in the assay with Sam68 (KHDRBS1) turned out to be 1.11; in assay [7] it was 0.609; in [8], 1.1. For the same compound, the composite Z-score in [1] is 0.428 (inactive).
On to `O=C(C=Cc1ccc2c(c1)OCO2)c1ccc(F)cc1`, for which the composite z-score was -0.744 with Albumin (Bos taurus); 0.278 in assay [2]; -0.0811 in assay [3]; -0.236 in [4]; -0.542 in [5]; 0.134 in [6]. The composite z-score was -0.21 with Sam68 (KHDRBS1), 1.31 in assay [7] and 0.108 in assay [8]. For the same compound, the composite Z-score in assay [1] is -0.188 (inactive).
On to `O=C1C[C@@H](O)[C@@H](O)[C@@H]2[C@@H]3C(=O)N(C[C@@H]4CCCO4)C(=O)[C@@H]3CC[C@H]12`, for which the composite z-score with Albumin (Bos taurus) was 0.225; in assay [2] it was 0.0197; in assay [3] it was -0.203; in assay [4], 0.0413; in assay [5], 0.157; in [6], -0.117. In addition, the composite z-score in the assay on Sam68 (KHDRBS1) worked out at 0.354; in assay [7], 0.72; in assay [8], 0.186. For the same compound, the composite Z-score in assay [1] is -0.472 (inactive).
Turning to `CCOC(=O)[C@H](Cc1ccccc1)NC(=O)CCC1CC(OC(=O)NCc2cccc3ccccc23)CC2(CCCC(COC(=O)NCc3cccc(C(F)(F)F)c3)O2)O1` (stereo not given in full), the composite z-score with Albumin (Bos taurus) was 0.331; in assay [2] it was -0.124; in [3], -0.14; in [4], 0.138; in assay [5] it was 0.345; in assay [6], 0.131. The composite z-score is 0.462 in the assay on Sam68 (KHDRBS1), -0.0424 in assay [7] and 0.187 in [8]. The composite Z-score in [1] is 0.0898 (inactive).
With `C=C(C)C(=O)OCC1CN2[C@@H](CC[C@@H](C)[C@@H]2c2ccc(Br)cc2)C(=O)O1` (stereo not given in full), the composite z-score with Albumin (Bos taurus) was 0.188; in [2], 0.0539; in [3], -0.11; in [4] it was -0.062; in assay [5], 0.0971; in assay [6] it was -0.126. Also, the composite z-score was 0.671 in the assay with Sam68 (KHDRBS1), 0.691 in [7] and 0.59 in assay [8]. Further, the composite Z-score in [1] is -0.168 (inactive).
Take `COc1ccc(O[C@H]2C=C[C@@H](c3ccccc3)O[C@@H]2CON=C(C)CCC(=O)OC[C@H]2O[C@H](c3ccccc3)C=C[C@@H]2Oc2ccc(OC)cc2)cc1`: the composite z-score in the assay with Albumin (Bos taurus) was 0.12; in [2], -0.165; in assay [3], -0.123; in assay [4], -0.62; in assay [5], -1.14; in assay [6] it was -0.295. In addition, the composite z-score in the assay on Sam68 (KHDRBS1) is -2.54; in assay [7], -0.633; in assay [8] it was -0.652. The composite Z-score in [1] was 0.456 (inactive).
As to `CC(C)=NOC[C@@H](C)[C@H](OCc1ccccc1)C(C)C`, the composite z-score with Albumin (Bos taurus) was -0.0998; in [2] it was -0.165; in assay [3], -0.206; in assay [4] it was -0.389; in [5], -0.616; in assay [6], -0.228. Moreover, the composite z-score is -1.61 with Sam68 (KHDRBS1), 0.0109 in assay [7] and -0.0651 in assay [8]. Besides, the composite Z-score in [1] is 0.317 (inactive).
As to `CC(C)CON=C1C[C@@H](O)[C@@H](O)[C@@H]2[C@@H]3C(=O)N(C[C@@H]4CCCO4)C(=O)[C@@H]3CC[C@@H]12`, the composite z-score is 0.268 with Albumin (Bos taurus); -0.0967 in [2]; -0.14 in assay [3]; 0.165 in [4]; 0.421 in assay [5]; 0.419 in assay [6]. In addition, the results for the composite z-score (in the assay with Sam68 (KHDRBS1); in assay [7]; in assay [8]) were 0.12, -0.39 and -0.339, respectively. Moreover, the composite Z-score in assay [1] is 0.223 (inactive).
For the compound `CO[C@H]1COC(=O)[C@@H](C)COC(=O)[C@H](C)NC(=O)CC=C[C@H]1C`, the composite z-score in the assay with Albumin (Bos taurus) was -0.859; in assay [2] it was -0.038; in assay [3], -0.0907; in [4], -0.328; in [5], -0.866; in assay [6], -0.225. Further, the composite z-score with Sam68 (KHDRBS1) was 0.486; in [7], 1.27; in [8] it was -0.99. For the same compound, the composite Z-score in assay [1] is 0.111 (inactive).
Take `COc1cccc([C@H]2Oc3ccc(OC)cc3C(=NOC[C@@H](O)[C@H]3O[C@@H]4OC(C)(C)O[C@@H]4[C@H]3O)[C@@H]2O)c1`: the composite z-score in the assay with Albumin (Bos taurus) is 0.891; in assay [2], 0.0831; in [3] it was -0.139; in assay [4] it was -0.149; in assay [5], 0.48; in assay [6], 0.248. The composite z-score in the assay on Sam68 (KHDRBS1) stood at 0.706; in assay [7], 0.461; in [8], 0.532. The composite Z-score in assay [1] was -0.563 (inactive).

Values taken from PubChem BioAssay.
